# Counter-ions that a name gives are not always drawn.
# Tested on: HL-1
# Assay: relative cell viability (CellTiter-Glo) vs DMSO control (% of DMSO control); higher = more viable cells
# In short: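 Cell viability was determined from CellTiter-Glo luminescence, expressed relative to vehicle-treated control cells. The cells were HL-1 mouse atrial cardiomyocytes, plated at 1000 cells per well in 384-well plates with compounds at 40, 200, 1000 or 5000 nM in 0.01% DMSO. One day after plating, they underwent 48 h of hypoxia (1% O2) in a hypoxic workstation followed by 24 h of reoxygenation in a normal incubator, or were kept in normoxia for an equal time.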
# [1] = oxygen condition: hypoxia 48 h (1% O2) + reoxygenation 24 h, 40 nM
# [2] = oxygen condition: hypoxia 48 h (1% O2) + reoxygenation 24 h, 200 nM
# [3] = oxygen condition: hypoxia 48 h (1% O2) + reoxygenation 24 h, 1000 nM
# [4] = oxygen condition: hypoxia 48 h (1% O2) + reoxygenation 24 h, 5000 nM
# [5] = oxygen condition: normoxia 72 h, 40 nM
# [6] = oxygen condition: normoxia 72 h, 200 nM
# [7] = oxygen condition: normoxia 72 h, 1000 nM
# [8] = oxygen condition: normoxia 72 h, 5000 nM
SMILES,relative cell viability [1],relative cell viability [2],relative cell viability [3],relative cell viability [4],relative cell viability [5],relative cell viability [6],relative cell viability [7],relative cell viability [8]
CN1CCN(CCCN2c3ccccc3Sc3ccc(Cl)cc32)CC1 [Prochlorperazine Dimaleate],114,111,106,113,98.7,99.3,102,105
C[C@]12CC[C@@H]3c4ccc(O)cc4CC[C@H]3[C@@H]1CCC2=O [Estrone],102,107,107,109,102,105,107,115
C[C@]12CC[C@@H]3c4ccc(O)cc4CC[C@H]3[C@@H]1C[C@@H](O)[C@@H]2O [Estriol],101,99.3,95.4,103,105,101,99.8,104
CC(=O)NS(=O)(=O)c1ccc(N)cc1 [sulfacetamide sodium],97.5,98.4,106,104,102,107,107,108
C[C@](N)(Cc1ccc(O)c(O)c1)C(=O)O [Methyldopa],105,79.3,104,103,98.8,91.9,102,109
CCN1CCN(c2cc(-c3ccc(F)cc3)c3c(n2)CCCCCC3)CC1 [Blonanserin],101,99.5,91.2,49.4,103,93.3,93.5,51.2
N=C(N)NCCN1CCCCCCC1 [Guanethidine Sulfate],101,101,96.2,113,103,107,103,116
CC(C)OC(=O)C(C(=O)OC(C)C)=C1SC=CS1 [Malotilate],89.7,105,115,109,102,104,111,109
CCOc1nc2cccc(C(=O)OC(C)OC(=O)OC3CCCCC3)c2n1Cc1ccc(-c2ccccc2-c2nn[nH]n2)cc1 (stereo not given) [Candesartan cilexetil],106,104,97.6,4.71,98,102,101,4.11
C[C@]12CCC(=O)C=C1[C@@H]1C[C@@H]1[C@H]1[C@@H]3[C@@H]4C[C@@H]4[C@@]4(CCC(=O)O4)[C@@]3(C)CC[C@@H]12 [Drospirenone],104,104,109,105,103,112,100,104
CCCCCCCCCCC[C@@H](C[C@@H]1OC(=O)[C@H]1CCCCCC)OC(=O)[C@H](CC(C)C)NC=O [Orlistat],104,115,94.9,107,108,112,102,103
NC(CO)C(=O)NNCc1ccc(O)c(O)c1O (stereo not given) [Benserazide],107,101,111,110,97.3,104,102,107
CN(C)CCOC(C)(c1ccccc1)c1ccccn1 (stereo not given) [Doxylamine Succinate],111,104,105,109,107,112,117,123
CN1CCCC(n2nc(Cc3ccc(Cl)cc3)c3ccccc3c2=O)CC1 (stereo not given) [Azelastine hydrochloride],96.2,98.2,101,85.4,97.9,102,96.4,84.2
O=C(O)/C=C/c1ccc(Cn2ccnc2)cc1 [Ozagrel HCl],103,102,102,96.7,90.2,96.8,104,97.8
CCC1(c2ccccc2)C(=O)NCNC1=O [Primidone],101,105,110,95.7,104,103,98.6,106
COc1ccc([C@@H]2Sc3ccccc3N(CCN(C)C)C(=O)[C@@H]2OC(C)=O)cc1 [Diltiazem HCl],104,105,106,114,105,108,109,113
CCOCC(O)COc1ccc(NC(=O)CC[S+](C)C)cc1 (stereo not given) [Suplatast tosylate],106,103,99.4,107,101,101,108,120
COc1ccc2c(c1)C(=O)N(CCc1ccc(S(=O)(=O)NC(=O)NC3CCCCC3)cc1)C(=O)C2(C)C [Gliquidone],97.7,108,102,113,96.6,114,110,116
N=C(N)NC(=N)N1CCOCC1 [Moroxydine],101,98.5,103,108,96.3,101,105,114

SMILES,relative cell viability [1],relative cell viability [2],relative cell viability [3],relative cell viability [4],relative cell viability [5],relative cell viability [6],relative cell viability [7],relative cell viability [8]
CCCCCCNC(=O)n1cc(F)c(=O)[nH]c1=O [Carmofur],102,83.8,51.6,18.3,99.2,81.2,44.3,15.1
Oc1ccc(OCc2ccccc2)cc1 [Monobenzone],99.6,114,110,103,107,104,108,99.8
CN(C)CCCN1c2ccccc2Sc2ccc(C(F)(F)F)cc21 [Triflupromazine HCl],98.8,105,102,106,102,99.3,101,106
Nc1ccc(C(=O)O)c(O)c1 [Aminosalicylate sodium],95.2,102,102,108,105,105,114,108
CN1CCC(=C2c3ccccc3C=Cc3ccccc32)CC1 [Cyproheptadine HCl],97.1,95.8,102,110,100,98.1,102,118
CCC[C@@H]1C[C@@H](C(=O)N[C@@H]([C@H]2O[C@H](SC)[C@H](O)[C@@H](O)[C@H]2O)[C@@H](C)O)N(C)C1 [Lincomycin hydrochloride],93.1,103,103,103,99,98.3,100,97
OCCN(CCO)c1nc(N2CCCCC2)c2nc(N(CCO)CCO)nc(N3CCCCC3)c2n1 [Dipyridamole],102,107,93.7,108,108,98.7,98,113
CC=CC1=C(C(=O)O)N2C(=O)[C@@H](NC(=O)[C@H](N)c3ccc(O)cc3)[C@H]2SC1 [Cefprozil hydrate],95.4,104,105,104,102,103,100,107
CN1CCOC(c2ccccc2)c2ccccc2C1 (stereo not given) [Nefopam HCl],95.1,74.3,43.9,93.2,60.3,45.5,44.4,68.8
Nc1nc(Cl)nc2c1ncn2[C@@H]1O[C@H](CO)[C@@H](O)[C@@H]1F [Clofarabine],114,69.7,6.59,2.39,106,62.6,3.43,1.95
C=C[C@]1(C)C[C@@H](OC(=O)CS[C@@H]2C[C@H]3CC[C@@H](C2)N3C)[C@]2(C)[C@H](C)CC[C@]3(CCC(=O)[C@H]32)[C@@H](C)[C@@H]1O [Retapamulin],104,104,105,108,98.3,97.1,89.2,81.7
Nc1nc2[nH]cc(CCc3ccc(C(=O)N[C@@H](CCC(=O)O)C(=O)O)cc3)c2c(=O)[nH]1 [Pemetrexed],116,104,85.8,74.8,104,95.5,90.8,69.6
NC[C@H](O)c1ccc(O)c(O)c1 [Noradrenaline bitartrate monohydrate],105,104,104,111,98.9,99.7,113,109
CN(C)CCc1c[nH]c2ccc(Cn3cncn3)cc12 [Rizatriptan Benzoate],103,108,110,107,109,104,110,113
Nc1nc(F)nc2c1ncn2[C@@H]1O[C@H](CO)[C@@H](O)[C@@H]1O [Fludarabine],104,101,107,109,101,107,104,83.7
Cn1ccnc1S [Methimazole],102,99.9,105,98.1,107,100,95.4,95.9
CS(=O)(=O)c1ccc(C(=O)Nc2ccc(Cl)c(-c3ccccn3)c2)c(Cl)c1 [Vismodegib],103,107,108,117,104,110,114,112
CNC(=C[N+](=O)[O-])NCCSCc1csc(CN(C)C)n1 [Nizatidine],108,104,106,95.7,115,104,106,85
Clc1ccc2c(c1)C(N1CCNCC1)=Nc1ccccc1O2 [Amoxapine],102,100,104,109,98.5,105,111,113
CC[C@H]1OC(=O)[C@H](C)[C@@H](O[C@H]2C[C@@](C)(OC)[C@@H](O)[C@H](C)O2)[C@H](C)[C@@H](O[C@@H]2O[C@H](C)C[C@H](N(C)C)[C@H]2O)[C@](C)(O)C[C@@H](C)CN(C)[C@H](C)[C@@H](O)[C@]1(C)O [Azithromycin],109,103,99.3,59.1,105,96.2,102,41.1

# Source: the supplement of paper PMC8371130
